In all, about 39,000 sequences were measured (“fluorescence intensity (a.u.)”: median about 4,300, highest 2% from about 39,000 on). This is one part of a sample in which the highest values are shown more often than they occur.
target: T1, OsSMF1 (Oryza sativa, UniProt Q6ZLB0 1-436); assay: protein-binding microarray (RPBM); PBS, 2% BSA, 51.3 ng/ul salmon testes DNA, 50 uM zinc acetate, 200 nM TF, 25 C, 1 h; high values mean tight binding; settings: protein: recombinant; tags: N-terminal polyhistidine and DsRed monomer fusion (pET32a); chain copies: 2; label: CyDye5-dUTP incorporated in the synthesized complementary strand; 3' TTTTT single-stranded linker to array surface; dsDNA, one strand shown
T1 sequence: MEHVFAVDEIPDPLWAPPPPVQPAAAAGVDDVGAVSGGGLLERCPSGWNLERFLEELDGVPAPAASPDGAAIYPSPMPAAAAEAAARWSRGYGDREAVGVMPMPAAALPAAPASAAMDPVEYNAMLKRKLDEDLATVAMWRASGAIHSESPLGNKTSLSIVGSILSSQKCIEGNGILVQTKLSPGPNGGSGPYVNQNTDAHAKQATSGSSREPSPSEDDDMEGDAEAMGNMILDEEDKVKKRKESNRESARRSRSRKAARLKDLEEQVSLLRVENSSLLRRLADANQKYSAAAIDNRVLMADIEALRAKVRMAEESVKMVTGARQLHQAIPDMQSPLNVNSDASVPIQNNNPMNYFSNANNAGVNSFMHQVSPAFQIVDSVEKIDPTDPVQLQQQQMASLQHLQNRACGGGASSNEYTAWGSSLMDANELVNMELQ
Method in brief: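 The binding signal for each feature is its fluorescence intensity in arbitrary units. An Axon 4000B scanner was used to read a custom Agilent array that had been made double-stranded with Cy5-dUTP primer extension, blocked with 2% BSA, incubated at 25 °C for 1 h with 200 nM protein in PBS, 2% BSA, salmon testes DNA and 50 µM zinc acetate, and washed. The protein was an N-terminal polyhistidine–DsRed transcription factor fusion from E. coli BL21-CodonPlus, purified on Ni–NTA.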

Point of comparison: “GCCTCGTTTGATTGGTCACATGCATGGAAAGAGACTCACACGGAGTCACCTAGTGCAG”, binding signal 16700 fluorescence intensity (a.u.). Against it:
- CCCAAGGAGGATGAGGTGGAGGTGGGAGTGCGCATTGAGGCGGAGTCACCTAGTGCAG — lower, 4880 fluorescence intensity (a.u.)
- CCTTAGACCTTCTGGATTACATCGTAAGCTGGCTTCTCCTCGGAGTCACCTAGTGCAG — lower, 3490 fluorescence intensity (a.u.)
- CCACACAGCGATAATCGAGCGGATTGGACCAAAGTACGAGCGGAGTCACCTAGTGCAG — higher, 38200 fluorescence intensity (a.u.)
- CAAAGCGGCCCAACAATGAACACGTCACTTGTATTCACTACGGAGTCACCTAGTGCAG — lower, 7510 fluorescence intensity (a.u.)
- GTTTGAGATGTGTAATAAAGGATCGATCTTGTTGACGATCCGGAGTCACCTAGTGCAG — lower, 3530 fluorescence intensity (a.u.)
- CCAGGATAAAATAAAGGTTGTATGTTACAAATGTTTGATCCGGAGTCACCTAGTGCAG — higher, 42200 fluorescence intensity (a.u.)
- TTGATTGAAATTGGAGATGATGTGACTGAAAAGTTGTGTGCGGAGTCACCTAGTGCAG — lower, 4220 fluorescence intensity (a.u.)
- TGACAGGTTGATGTGATGGAAAAGGACTGAAGGTTGGATCCGGAGTCACCTAGTGCAG — higher, 42400 fluorescence intensity (a.u.)
- ATGTGACTGAAAAGTTGTGTGTGTATGACAGGTTGATGTGCGGAGTCACCTAGTGCAG — lower, 3800 fluorescence intensity (a.u.)
- ACAAACTTTGTATACGTGTATAAAATATTGATATATGTACCGGAGTCACCTAGTGCAG — lower, 4410 fluorescence intensity (a.u.)
- GAAGTGTCCATATTGAGTCATTTGTCCATTTGCCCAGGCACGGAGTCACCTAGTGCAG — lower, 4960 fluorescence intensity (a.u.)
- TCCTCTTGCCTCCTCCGCTGAGGCAGCCAGTGCGTGCGCCCGGAGTCACCTAGTGCAG — lower, 3360 fluorescence intensity (a.u.)
- AGATGATCTAGGCGTGCGTGCATGCATGCGTGGCCCGCCACGGAGTCACCTAGTGCAG — lower, 4340 fluorescence intensity (a.u.)
- CTCCTCCTCCTCCAGACCTCCACGCGAGCGTGCCCCGGGGCGGAGTCACCTAGTGCAG — lower, 4470 fluorescence intensity (a.u.)
- AAGGAAGTCGTTTTGGACAGCGACACAGTCTCTAAAACACCGGAGTCACCTAGTGCAG — higher, 58900 fluorescence intensity (a.u.)
- TTGCAAACACAGGAATTACCGTTTGATTGAACCACAGGAACGGAGTCACCTAGTGCAG — lower, 12300 fluorescence intensity (a.u.)
- CCGTACTCATAAAGGAAGTCGTTTTGGACAGCATCACGGTCGGAGTCACCTAGTGCAG — lower, 4170 fluorescence intensity (a.u.)
- AAAACACAGGAATGGTCGTTTGATTGGAGCGCAGGAGAAACGGAGTCACCTAGTGCAG — higher, 64900 fluorescence intensity (a.u.)
- CAACTTTGGAAGAACTAAACACAGCATATGACAGTGCAGTCGGAGTCACCTAGTGCAG — lower, 4130 fluorescence intensity (a.u.)
- TAACATAGTTGATATTGTTTAATGTCATGACAAAGAATGACGGAGTCACCTAGTGCAG — lower, 3580 fluorescence intensity (a.u.)
- CTCCTACATGCACTCCCCTCTACAAAACCACAACCAGCATCGGAGTCACCTAGTGCAG — lower, 3600 fluorescence intensity (a.u.)
- ACTATTTCTCCAGATAGTAGTAGTAACTCTTACGTCATGGCGGAGTCACCTAGTGCAG — lower, 4910 fluorescence intensity (a.u.)
- CAAATCAAATTACCACATAAGCACCACGTCAATGCCACGTCGGAGTCACCTAGTGCAG — higher, 22200 fluorescence intensity (a.u.)
- CAAAAGGGAATGCTTTAGGCAGATCATGGAGATAAAGACTCGGAGTCACCTAGTGCAG — higher, 39000 fluorescence intensity (a.u.)
- AGCGTCACCTCAATGCCACGTGTGATAAAGACCTAGTTAACGGAGTCACCTAGTGCAG — higher, 17200 fluorescence intensity (a.u.)
- ATAAAGACCTAGTCAATGGAGTGCCACGTAGGCACCACGTCGGAGTCACCTAGTGCAG — higher, 39000 fluorescence intensity (a.u.)
- GAATTGCCACGTAGGCGCCACGTCATATGAAGACCGAGTCCGGAGTCACCTAGTGCAG — higher, 45500 fluorescence intensity (a.u.)
- TAAGCGCCACATCAGTGCCACGTCGGATGAAGACCGAGTCCGGAGTCACCTAGTGCAG — higher, 25000 fluorescence intensity (a.u.)
- CAGACAGACACAGAGAGATCGATATCAACATGCTTTAGTCCGGAGTCACCTAGTGCAG — lower, 3710 fluorescence intensity (a.u.)
- TTGTCAAATCATGGCGTCATTAGGCTTAAAAGATTCGTCTCGGAGTCACCTAGTGCAG — lower, 4280 fluorescence intensity (a.u.)
- AAATTGCCACGTAAGTGCCATGTCATATGAAGACCGAGTCCGGAGTCACCTAGTGCAG — higher, 17800 fluorescence intensity (a.u.)
- GTGTAGTTACCTTCTCGTAGGTGTCATCGAGGATGATGGCCGGAGTCACCTAGTGCAG — lower, 3910 fluorescence intensity (a.u.)
- CGGTATCGACGCAGCGTCTGAATGCAAGGGCCCGTGGTCACGGAGTCACCTAGTGCAG — higher, 27400 fluorescence intensity (a.u.)
- CGCCCAGGACGTCATGCCGGAGCTGGCCATGGTCACCGCGCGGAGTCACCTAGTGCAG — lower, 4070 fluorescence intensity (a.u.)
- GAGTTGTCAAGGGATGTCATCCCGACGTCAACACGATGGCCGGAGTCACCTAGTGCAG — lower, 4620 fluorescence intensity (a.u.)
- ACGGCGACAGCGTGGAGCTCCACGACGGCAGCGACGTCGGCGGAGTCACCTAGTGCAG — lower, 3590 fluorescence intensity (a.u.)
- CGGCAACAGCGGTGACAACGTGACGACGGGTGACGAGGCGCGGAGTCACCTAGTGCAG — lower, 5320 fluorescence intensity (a.u.)
- CGACAGCGGAACGTGAGCTCTGGGGCGACGACGGCGGCAACGGAGTCACCTAGTGCAG — higher, 46800 fluorescence intensity (a.u.)
- CAAGCTCATCAACTTCGTTCGGTCCAAGGTGCGTCAGGGTCGGAGTCACCTAGTGCAG — lower, 3180 fluorescence intensity (a.u.)
- TTAGCAACCTATCGTCATAGAGAGACCCAATGAACCCTTGCGGAGTCACCTAGTGCAG — lower, 3860 fluorescence intensity (a.u.)
- TAGAGAAAGCAAAGCACATACATAGGCTAATTCTCCTTTACGGAGTCACCTAGTGCAG — higher, 39200 fluorescence intensity (a.u.)
- CCCTAGTCTCCTCCCTTGTACATAGGCAAATCCATACGCACGGAGTCACCTAGTGCAG — lower, 3640 fluorescence intensity (a.u.)
- TAATTGGGGTGATGTGGCTAATTCTCAAAGCAGTTTTATACGGAGTCACCTAGTGCAG — lower, 5820 fluorescence intensity (a.u.)
- CGCCATGGGCGAGGCGGTGAAGGGGCCAGTGGTGGTGACGCGGAGTCACCTAGTGCAG — lower, 4250 fluorescence intensity (a.u.)
- TCTTCCTCAAAGTAAAATAGAAGCTAGGGCTAAGAGCCCACGGAGTCACCTAGTGCAG — higher, 65100 fluorescence intensity (a.u.)
- TATAGCAAAGAAAAGTAAAATAAGAGGCATGAGCTCACGCCGGAGTCACCTAGTGCAG — higher, 37800 fluorescence intensity (a.u.)
- AAATAGAAAGCCCAAACGGATATTTCTTCCTGAGAGCCACCGGAGTCACCTAGTGCAG — higher, 35600 fluorescence intensity (a.u.)
- CTACACACGAGACGTGCAAACCTGCAGATTTTGTTACTTGCGGAGTCACCTAGTGCAG — lower, 4830 fluorescence intensity (a.u.)
- CCACGGGCTACAAAGCACGCGCGTCACTCGCTCTCGCGGCCGGAGTCACCTAGTGCAG — lower, 4390 fluorescence intensity (a.u.)
- TCCGTATGAAATAGTGTCTCCGTCAGATTGGGGAAGCGGGCGGAGTCACCTAGTGCAG — lower, 3200 fluorescence intensity (a.u.)
- AAATGTAGTTGTAAAATCCACAAAATAGTCTAGTCAGAAGCGGAGTCACCTAGTGCAG — lower, 3340 fluorescence intensity (a.u.)
- CAGAAGCGTCTACATACAATAGGATTGGGGCCTGCAAATCCGGAGTCACCTAGTGCAG — higher, 55500 fluorescence intensity (a.u.)
- TGTGTTCTCAATTTTGCGTGTTCTCAATGACACGTGAACACGGAGTCACCTAGTGCAG — lower, 5630 fluorescence intensity (a.u.)

Source: article PMC7819943, “Rice protein-binding microarrays: a tool to detect cis-acting elements near promoter regions in rice”
